Shown is part of a subset that was picked to be rich in hits.
Pf apPOL inh – Pf-apPOL DNA polymerase inhibition; inhibition, % at 10 µM; AID 1794808; Recombinant Pf-apPOL, molecular beacon fluorescence, 1.5 h; hit rate 0.25% among 210,000
mHTT-CaM PPI inh – inhibitors of human mutant huntingtin-calmodulin interaction; AID 1671202; P42858; inhibition, % at 15 µM; AlphaScreen His-mHTT/GST-CaM binding, luminescence; hit rate 3.6% among 190,000;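 also: 0% = both proteins with DMSO and 100% = one protein alone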
* = called active by the depositor; i = inactive; x = no result shown. Rule as the data show it: active = inhibition above about 50%; inactive = the rest.

SMILES | Pf apPOL inh | mHTT-CaM PPI inh
CCOc1ccc(C(O)CN2CCN(C3CCCCC3)CC2)cc1 (stereo unspecified) | 2 | -6
Cc1ccc(C)c(N2CCN(C(=O)c3c(C)sc4ccn(C)c(=O)c34)CC2)c1 | 0 | 92*
COc1ccc(OC(NC(=O)/C=C/c2ccccc2)C(Cl)(Cl)Cl)cc1 (stereo unspecified) | 1 | 51*
Cc1cc(O)c(C(C)C)cc1NC(=O)c1ccc(Cl)cc1 | -11 | 4
Cc1cc2c(c(=O)o1)C(c1cccs1)C(C#N)=C(N)O2 (stereo unspecified) | x | -3
COc1ccc(-n2c(C=C(C)O)nc(=O)c3c(C)cc(C)nc32)cc1 | -3 | 7
COc1ccc(OC)c(NC(=O)c2ccc(Cl)cc2[N+](=O)[O-])c1 | -4 | 1
O=C(Nc1ccc2c(c1)CN(C(=O)c1cccs1)CC2)NC1CCCCC1 | -8 | -7
COc1ccc2nc(SC(=O)c3ccccc3Cl)nc(C)c2c1 | -7 | 99*
CC(=O)NC12CC3CC(C1)CC(C(=O)O)(C3)C2 | 25 | 1
CCOc1ccc(-c2csc(Nc3ccc(F)cc3)n2)cc1[N+](=O)[O-] | 0 | 91*
COc1cccc(C2CC(c3ccc(I)cc3)Nc3ncnn32)c1OC (stereo unspecified) | -4 | 34
Cc1ccc(C(=O)Nc2ccc(N3CCCN(C(=O)C4CC4)CC3)nc2)cc1 | -9 | 4
CC(=O)n1c2c(c3ccccc31)OC(N)=C(C#N)C2c1ccc(F)cc1 (stereo unspecified) | -6 | 5
CC(C)C(O)(C(=O)OC[C@@H]1CCN2CCC[C@@H]12)C(C)O (stereo partly specified) | x | -8
CCCc1cc(-c2oncc2-c2ccc3c(c2)OCCO3)c(O)cc1OC | 3 | 63*
O=C(C1CCC1)N1CCN(C2=NN=C(c3cccs3)CS2)CC1 | -5 | 78*
COc1cc(/C=C2\NC(=O)NC2=O)ccc1OCc1ccccc1F | -2 | -2
OCCNc1nc(Cl)nc(Nc2ccc(I)cc2)n1 | -4 | 10
Cc1ccc(NC(=O)N2CCC3(CC2)Nc2ccccc2-n2cccc23)cc1 | -6 | 12
Cc1ccc(N2COc3ccc(Cl)cc3C2)cc1 | -5 | 64*
O=C1CC(CNS(=O)(=O)c2cccc(C(F)(F)F)c2)CN1c1ccc(Cl)cc1 (stereo unspecified) | -2 | 46
O=C(NCc1csc(C2CCN(C(=O)Cc3ccccc3Cl)CC2)n1)C1CC1 | 3 | 15
Cc1nc2cc(N=Cc3ccccc3O)ccc2n1C | 19 | 8
Cc1cc(C2C(C#N)=C(N)N(c3cccc(Cl)c3)C3=C2C(=O)CCC3)c(C)s1 (stereo unspecified) | 2 | 37
SMILES | Pf apPOL inh | mHTT-CaM PPI inh
CN(C)C=Nc1c(C#N)cnn1-c1ncnc2sc(-c3ccccc3)cc12 | -2 | 82*
CN(CC(=O)NCCC1=CCCCC1)S(=O)(=O)c1ccc2[nH]c3c(c2c1)CCCC3 | -10 | 63*
COc1ccc(NCC2CCCCC2)cc1 | 0 | 73*
NS(=O)(=O)c1ccc(NC(NC(=O)c2cccc(Cl)c2)C(Cl)(Cl)Cl)cc1 (stereo unspecified) | 0 | 10
Cc1nc2c(C(=O)NCc3ccccc3)cnn2c(C)c1Cc1ccc(Cl)cc1 | -9 | 35
CSc1c(C#N)c(-c2cccs2)nn1CC(=O)NN=Cc1cccs1 | -5 | x
COc1cc(O)c(C=O)c(OC)c1[N+](=O)[O-] | -2 | 2
Cc1cc2cc(CNC(=O)Cc3ccc(F)cc3)ccc2n1C | -26 | 56*
O=[N+]([O-])c1cc(C=Nc2cc(Cl)ccc2O)ccc1Cl | -1 | 64*
CCc1cccc(NC(=O)c2cc(C(C)C)n3nccc3n2)c1 | -4 | -177
Cn1ccc2c(-c3ccc(F)cc3)cc3c(c21)C1CCC3O1 (stereo unspecified) | -8 | 23
CSC[C@H]1CN(C2CCCCC2)C(=O)[C@@H]1CC(=O)Nc1ccccc1 | 1 | -2
COc1ccc(C(=O)N2N=C(C)CC2(O)c2ccc(Br)cc2)cc1 (stereo unspecified) | 2 | 45
CCOc1cc(/C=C2\C(=O)ON=C2C)cc(Cl)c1OCc1cccc(F)c1 | -2 | 87*
O=[N+]([O-])c1ccc(/C=N/N(CCO)C2=NS(=O)(=O)c3ccccc32)o1 | x | i
COc1ccccc1CC(=O)N1CCCn2nc(-c3cccc(C)c3)cc2C1 | -7 | 38
O=C(c1c[nH]c2ccccc12)N1CCC2(CC1)NC(=O)N(Cc1ccc(Cl)cc1)C2=O | 1 | 90*
CN1CCN(C2=NS(=O)(=O)c3ccccc32)CC1 | -1 | 0
CCN1C=C(C(=O)OCc2ccc(Cl)cc2)C(C)=NS1(=O)=O | -1 | -21
O=C(CN1C(=O)/C(=C/c2cccc(Cl)c2)Sc2ccccc21)NCCN1CCCC1 | -3 | 49

Screening data deposited in PubChem by University of Kansas High Throughput Screening Laboratory.
